PubChem BioAssay (NCATS)
Several values for one entry are separate records, joined by “and”; a condition that tells them apart may be missing. Equal entries are not always repeated. Inconclusive results are not listed. Activity calls are given as the source filed them. The call rests on the fitted dose curve.

test: qHTS Assay for Lipid Storage Modulators (AID 1519); conditions: Drosophila S3 cells, BODIPY lipid droplet/cell ratio, laser cytometry; at 57.5 µM (top of the series); cells loaded with oleic acid; on activity change, negative = inhibition: on the % scale 0 is the no-effect control and ±100 the full control effect
Outline: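 Cells seeded at 5,000 per well were treated with compounds over a concentration series and loaded with oleic acid (400 uM, as added). Lipid droplet fluorescence (488 nm excitation, 500-530 nm channel) was read by laser-scanning cytometry and normalized to 20 uM Triacsin C.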

SMILES	activity change, negative = inhibition
N[C@H](C(=O)O)c1ccc(C(=O)O)c(O)c1	2.68% (inactive)
O=C(O)Cc1cc2ccccc2nc1C(=O)O	-1.15% (inactive)
CC(N)=NCCC[C@H](N)C(=O)O	4.11% (inactive)
N[C@@H]1CCN(O)C1=O	4.58% (inactive)
NC[C@](O)(CS(=O)(=O)O)c1ccc(Cl)cc1	-5.03% (inactive)
COc1ccccc1NC(=O)Nc1nc(-c2cccnc2)nc2ccccc12	-0.716% (inactive)
CC(C)SC(=N)N	-0.874% (inactive)
O=C(O)COc1ccc(OCCNC[C@@H](O)COc2ccccc2)cc1	3.49% (inactive)
N[C@H](Cc1cnc[nH]1)C(=O)O	-0.699% (inactive)
N[C@H](CCC(=O)NCC(=O)O)C(=O)O	-2.27% (inactive)
CCC(=O)O[C@H](CC(=O)O)C[N+](C)(C)C	3.1% (inactive)
N[C@]1(C(=O)O)CCc2cc(C(=O)O)ccc21	5.84% (inactive)
C[C@@](N)(C(=O)O)c1ccc(P(=O)(O)O)cc1	-5.17% (inactive)
C[C@H](C[C@H](N)C(=O)O)C(=O)O	-1.92% (inactive)
O=C(O)[C@H]1CCCNC1	-2.39% (inactive)
O=C(O)[C@H]1CN(CCCP(=O)(O)O)CCN1	5.99% (inactive) and -0.486% (inactive)

SMILES	activity change, negative = inhibition
NCCC(=O)O	-2.51% (inactive)
N[C@@H](C(=O)O)c1ccc(P(=O)(O)O)cc1	2.44% (inactive)
C[C@@](N)(C(=O)O)c1ccc(C(=O)O)cc1	-1.38% (inactive) and 3.86% (inactive)
N[C@H](C(=O)O)c1nn[nH]n1	1.12% (inactive)
N[C@H](C(=O)O)[C@@H]1C[C@@H]1C(=O)O	0.571% (inactive) and -0.444% (inactive)
CC[C@](N)(CCC(=O)O)C(=O)O	-0.484% (inactive)
CC(N)=NCCCC[C@H](N)C(=O)O	-4.89% (inactive)
CC(C)[C@@H]1[C@H]2CC[C@H](C2)[C@H]1N	-6.29% (inactive)
N[C@H](C(=O)O)c1ccc(C(=O)O)cc1	-2.07% (inactive)
C[C@@H]1C[C@@H]2[C@H]3CCC4=CC(=O)C=C[C@]4(C)[C@]3(F)[C@@H](O)C[C@@]2(C)[C@@]1(O)C(=O)CO	-3.85% (inactive)
C=C[C@@]1(C)CC(=O)[C@@]2(O)[C@@]3(C)[C@@H](O)CCC(C)(C)[C@@H]3[C@H](O)[C@H](OC(C)=O)[C@@]2(C)O1	-0.114% (inactive)
N[C@H](CCC(=O)N[C@H](CSN=O)C(=O)NCC(=O)O)C(=O)O	1.5% (inactive)
c1ccc2oc(C3=NCCN3)cc2c1	-5.14% (inactive)
CC(C)(C)NC[C@H](O)COc1cccc2[nH]c(=O)[nH]c12	-4.86% (inactive)
CCC(=O)N[C@@H]1Cc2ccccc2[C@@H](c2ccccc2)C1	10.8% (inactive)
S=C(S)O[C@@H]1C[C@@H]2C[C@H]1[C@@H]1CCC[C@H]21	-0.164% (inactive)

same assay, conditions: Drosophila S3 cells, BODIPY lipid droplet/cell ratio, laser cytometry; measured here: cell count channel max response; cells loaded with oleic acid

SMILES	max response
CC[N+](C)(CC)CCC[n+]1c(-c2ccccc2)c2cc(N)ccc2c2ccc(N)cc21	-4.14%
N[C@H](C(=O)O)c1ccc(C(=O)O)c(O)c1	-19.5%
O=C(O)Cc1cc2ccccc2nc1C(=O)O	1.68%
CC(N)=NCCC[C@H](N)C(=O)O	-7.21%
N[C@@H]1CCN(O)C1=O	18.8%
NC[C@](O)(CS(=O)(=O)O)c1ccc(Cl)cc1	11.5%
CO[C@@]12C[C@@H](COC(=O)c3cncc(Br)c3)CN(C)[C@H]1Cc1cn(C)c3cccc2c13	-7.54%
COc1ccccc1NC(=O)Nc1nc(-c2cccnc2)nc2ccccc12	-30.6%
CC(C)SC(=N)N	1.11%
O=C(O)COc1ccc(OCCNC[C@@H](O)COc2ccccc2)cc1	8.13%
COC(=O)[C@@H]1[C@@H]2C[C@H]3c4[nH]c5ccccc5c4CCN3C[C@@H]2CC[C@@H]1O	-5.31% and -9.47% and 16%
N[C@H](Cc1cnc[nH]1)C(=O)O	-9.8%
N[C@H](CCC(=O)NCC(=O)O)C(=O)O	4.97%
CC1=C(\C=C/C(C)=C/C=C\C(C)=C\C(=O)O)C(C)(C)CCC1	-6.58% and 5.14%
CCC(=O)O[C@H](CC(=O)O)C[N+](C)(C)C	-8.23%
N[C@]1(C(=O)O)CCc2cc(C(=O)O)ccc21	14.2%
C[C@@](N)(C(=O)O)c1ccc(P(=O)(O)O)cc1	0.435%
C[C@H](C[C@H](N)C(=O)O)C(=O)O	-13.2%
O=C(O)[C@H]1CCCNC1	-0.0867%
O=C(O)[C@H]1CN(CCCP(=O)(O)O)CCN1	-5.69% and -2.47%

SMILES	max response
NCCC(=O)O	-17.6%
CCN(Cc1ccncc1)C(=O)[C@@H](CO)c1ccccc1	-10.2%
N[C@@H](C(=O)O)c1ccc(P(=O)(O)O)cc1	3.42%
C[C@@](N)(C(=O)O)c1ccc(C(=O)O)cc1	-12.7% and -2.32%
N[C@H](C(=O)O)c1nn[nH]n1	-0.925%
N[C@H](C(=O)O)[C@@H]1C[C@@H]1C(=O)O	-21% and 5.3%
CNCC[C@H](Oc1ccccc1OC)c1ccccc1	-10.8%
C[C@H](N=C(NC#N)Nc1ccncc1)C(C)(C)C	1.19%
CC[C@](N)(CCC(=O)O)C(=O)O	20.6%
CC(N)=NCCCC[C@H](N)C(=O)O	-8.18%
C[C@@H](CCc1ccc(O)cc1)NCCc1ccc(O)c(O)c1	1.22%
CC(C)[C@@H]1[C@H]2CC[C@H](C2)[C@H]1N	-11.1%
N[C@H](C(=O)O)c1ccc(C(=O)O)cc1	-4.05%
C[C@@H]1C[C@@H]2[C@H]3CCC4=CC(=O)C=C[C@]4(C)[C@]3(F)[C@@H](O)C[C@@]2(C)[C@@]1(O)C(=O)CO	8.23%
C=C[C@@]1(C)CC(=O)[C@@]2(O)[C@@]3(C)[C@@H](O)CCC(C)(C)[C@@H]3[C@H](O)[C@H](OC(C)=O)[C@@]2(C)O1	13.9%
N[C@H](CCC(=O)N[C@H](CSN=O)C(=O)NCC(=O)O)C(=O)O	13.2%
c1ccc2oc(C3=NCCN3)cc2c1	-13.1%
CC(C)(C)NC[C@H](O)COc1cccc2[nH]c(=O)[nH]c12	-1.97%
CCC(=O)N[C@@H]1Cc2ccccc2[C@@H](c2ccccc2)C1	13.4%
S=C(S)O[C@@H]1C[C@@H]2C[C@H]1[C@@H]1CCC[C@H]21	8.79%
